Source: the supplement of paper PMC11732987, “Enantioselective OTUD7B fragment discovery through chemoproteomics screening and high-throughput optimisation” (Communications Chemistry, 2025)

Legend:
Experiment in all cases: log2 ratio of Biotin-Ahx-Ub-VS probe labelling (fragment/DMSO); higher = less target engagement (more negative = stronger competition), active = hit call of the paper (q ≤ 0.05, log2 ratio ≤ -1)
Conditions in all cases: compound concentration: 200 uM; treatment time: 3 h
[1] = target: USP34 (UniProt Q70CQ2)
Chain of USP34 (Q70CQ2 whole entry, the tested form may be a part): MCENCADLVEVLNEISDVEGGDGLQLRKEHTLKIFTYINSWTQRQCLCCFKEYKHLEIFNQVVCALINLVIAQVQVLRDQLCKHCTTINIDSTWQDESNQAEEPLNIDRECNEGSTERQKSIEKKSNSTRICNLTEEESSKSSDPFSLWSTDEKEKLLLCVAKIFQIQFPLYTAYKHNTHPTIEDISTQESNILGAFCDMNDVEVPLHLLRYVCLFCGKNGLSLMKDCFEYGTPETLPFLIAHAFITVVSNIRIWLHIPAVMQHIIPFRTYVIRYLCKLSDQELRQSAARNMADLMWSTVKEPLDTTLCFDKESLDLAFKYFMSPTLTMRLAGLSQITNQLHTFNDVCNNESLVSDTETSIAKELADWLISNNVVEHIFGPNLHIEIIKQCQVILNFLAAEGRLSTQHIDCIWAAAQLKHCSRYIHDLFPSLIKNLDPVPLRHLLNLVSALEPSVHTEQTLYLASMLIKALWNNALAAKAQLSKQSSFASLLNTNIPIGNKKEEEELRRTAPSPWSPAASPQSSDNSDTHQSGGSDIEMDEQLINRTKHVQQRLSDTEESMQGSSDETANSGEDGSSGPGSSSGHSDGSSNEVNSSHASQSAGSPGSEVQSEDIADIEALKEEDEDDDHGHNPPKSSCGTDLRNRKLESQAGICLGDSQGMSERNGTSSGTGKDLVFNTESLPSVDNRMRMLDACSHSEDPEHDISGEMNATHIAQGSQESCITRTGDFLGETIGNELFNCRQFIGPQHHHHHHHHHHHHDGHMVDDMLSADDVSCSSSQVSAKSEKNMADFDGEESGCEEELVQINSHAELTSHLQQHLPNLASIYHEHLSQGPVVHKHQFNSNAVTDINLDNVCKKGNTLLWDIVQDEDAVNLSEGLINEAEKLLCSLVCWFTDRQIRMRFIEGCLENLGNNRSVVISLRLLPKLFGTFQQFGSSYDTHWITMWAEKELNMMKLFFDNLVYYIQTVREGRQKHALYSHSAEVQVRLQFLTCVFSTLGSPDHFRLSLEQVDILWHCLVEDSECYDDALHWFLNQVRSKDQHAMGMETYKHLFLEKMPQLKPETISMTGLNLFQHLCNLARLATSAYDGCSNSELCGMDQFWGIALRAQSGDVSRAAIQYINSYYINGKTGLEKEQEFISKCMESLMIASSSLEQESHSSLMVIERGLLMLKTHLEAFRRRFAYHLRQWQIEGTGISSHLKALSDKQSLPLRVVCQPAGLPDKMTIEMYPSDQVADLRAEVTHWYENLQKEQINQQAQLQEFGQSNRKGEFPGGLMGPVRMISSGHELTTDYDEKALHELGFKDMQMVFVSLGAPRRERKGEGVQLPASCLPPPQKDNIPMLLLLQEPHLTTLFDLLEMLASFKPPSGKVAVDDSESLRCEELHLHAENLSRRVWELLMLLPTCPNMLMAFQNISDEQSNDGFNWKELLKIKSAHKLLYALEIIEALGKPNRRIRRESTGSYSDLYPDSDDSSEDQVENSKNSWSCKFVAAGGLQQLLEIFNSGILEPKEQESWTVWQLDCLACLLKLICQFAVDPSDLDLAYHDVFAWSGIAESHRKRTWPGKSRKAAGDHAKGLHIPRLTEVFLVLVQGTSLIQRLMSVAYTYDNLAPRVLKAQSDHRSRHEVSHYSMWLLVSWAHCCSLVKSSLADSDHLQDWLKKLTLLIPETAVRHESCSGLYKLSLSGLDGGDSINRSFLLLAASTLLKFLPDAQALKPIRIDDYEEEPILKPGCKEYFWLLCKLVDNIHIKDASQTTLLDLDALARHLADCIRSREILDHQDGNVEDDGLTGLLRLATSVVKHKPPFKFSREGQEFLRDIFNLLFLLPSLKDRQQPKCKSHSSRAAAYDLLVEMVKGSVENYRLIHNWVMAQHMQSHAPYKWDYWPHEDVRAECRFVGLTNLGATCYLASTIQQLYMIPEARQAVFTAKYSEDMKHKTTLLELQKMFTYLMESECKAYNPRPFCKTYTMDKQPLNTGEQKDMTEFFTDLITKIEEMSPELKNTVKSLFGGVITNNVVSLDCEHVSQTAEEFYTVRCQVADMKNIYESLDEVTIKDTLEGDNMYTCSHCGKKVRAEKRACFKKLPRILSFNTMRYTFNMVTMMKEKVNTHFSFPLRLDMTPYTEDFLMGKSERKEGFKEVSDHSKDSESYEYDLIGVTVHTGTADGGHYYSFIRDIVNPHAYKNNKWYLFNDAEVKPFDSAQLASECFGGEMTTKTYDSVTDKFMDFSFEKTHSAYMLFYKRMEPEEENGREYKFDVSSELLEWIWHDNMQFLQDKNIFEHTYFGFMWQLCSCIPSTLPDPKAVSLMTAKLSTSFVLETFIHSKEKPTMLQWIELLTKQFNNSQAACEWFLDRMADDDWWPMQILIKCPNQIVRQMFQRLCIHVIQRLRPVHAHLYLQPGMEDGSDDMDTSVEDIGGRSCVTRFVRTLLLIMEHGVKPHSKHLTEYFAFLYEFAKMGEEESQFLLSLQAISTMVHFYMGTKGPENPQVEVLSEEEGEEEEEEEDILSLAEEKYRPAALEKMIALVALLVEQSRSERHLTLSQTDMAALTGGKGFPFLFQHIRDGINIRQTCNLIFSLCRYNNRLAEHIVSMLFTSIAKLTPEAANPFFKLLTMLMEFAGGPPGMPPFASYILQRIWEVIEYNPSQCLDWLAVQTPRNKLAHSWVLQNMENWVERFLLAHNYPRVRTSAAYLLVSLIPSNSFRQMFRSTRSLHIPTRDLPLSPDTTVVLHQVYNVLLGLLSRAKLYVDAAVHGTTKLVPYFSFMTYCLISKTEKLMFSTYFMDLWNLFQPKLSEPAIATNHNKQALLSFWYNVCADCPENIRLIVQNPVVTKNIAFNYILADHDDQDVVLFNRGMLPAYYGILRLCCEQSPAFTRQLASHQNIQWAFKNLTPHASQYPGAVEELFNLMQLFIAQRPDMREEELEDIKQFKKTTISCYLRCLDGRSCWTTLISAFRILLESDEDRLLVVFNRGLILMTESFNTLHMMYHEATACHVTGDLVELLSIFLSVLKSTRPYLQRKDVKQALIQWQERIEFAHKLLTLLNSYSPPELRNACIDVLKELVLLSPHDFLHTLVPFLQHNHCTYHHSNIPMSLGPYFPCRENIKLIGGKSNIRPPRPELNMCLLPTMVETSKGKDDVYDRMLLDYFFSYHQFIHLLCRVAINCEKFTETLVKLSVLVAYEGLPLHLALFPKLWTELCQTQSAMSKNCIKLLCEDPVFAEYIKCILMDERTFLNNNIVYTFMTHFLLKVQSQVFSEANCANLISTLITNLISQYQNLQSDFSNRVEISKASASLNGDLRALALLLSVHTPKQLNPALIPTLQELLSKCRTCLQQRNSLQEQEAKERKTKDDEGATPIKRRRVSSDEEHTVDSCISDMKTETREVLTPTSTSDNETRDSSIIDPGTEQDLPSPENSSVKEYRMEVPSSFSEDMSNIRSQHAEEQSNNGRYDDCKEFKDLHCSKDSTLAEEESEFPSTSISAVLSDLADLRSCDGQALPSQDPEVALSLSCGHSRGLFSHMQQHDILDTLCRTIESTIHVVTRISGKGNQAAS
Summary of the method: (§1)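 Triplicate samples of HEK293T lysate, 495 µg each, received fragment at 200 µM or vehicle for 3 h, followed by Biotin-Ahx-Ub-VS (0.5 µM final) for 1 h. After NeutrAvidin enrichment of labelled DUBs and LysC/trypsin digestion, peptides were run by diaPASEF LC-MS/MS. The values are average log2 fragment/vehicle ratios from global-median-normalised Spectronaut label-free quantities, tested by unpaired t-test on proteins having ≥2 unique peptides.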

[2] = target: T1, USP36 (UniProt Q9P275)
T1 sequence (whole entry): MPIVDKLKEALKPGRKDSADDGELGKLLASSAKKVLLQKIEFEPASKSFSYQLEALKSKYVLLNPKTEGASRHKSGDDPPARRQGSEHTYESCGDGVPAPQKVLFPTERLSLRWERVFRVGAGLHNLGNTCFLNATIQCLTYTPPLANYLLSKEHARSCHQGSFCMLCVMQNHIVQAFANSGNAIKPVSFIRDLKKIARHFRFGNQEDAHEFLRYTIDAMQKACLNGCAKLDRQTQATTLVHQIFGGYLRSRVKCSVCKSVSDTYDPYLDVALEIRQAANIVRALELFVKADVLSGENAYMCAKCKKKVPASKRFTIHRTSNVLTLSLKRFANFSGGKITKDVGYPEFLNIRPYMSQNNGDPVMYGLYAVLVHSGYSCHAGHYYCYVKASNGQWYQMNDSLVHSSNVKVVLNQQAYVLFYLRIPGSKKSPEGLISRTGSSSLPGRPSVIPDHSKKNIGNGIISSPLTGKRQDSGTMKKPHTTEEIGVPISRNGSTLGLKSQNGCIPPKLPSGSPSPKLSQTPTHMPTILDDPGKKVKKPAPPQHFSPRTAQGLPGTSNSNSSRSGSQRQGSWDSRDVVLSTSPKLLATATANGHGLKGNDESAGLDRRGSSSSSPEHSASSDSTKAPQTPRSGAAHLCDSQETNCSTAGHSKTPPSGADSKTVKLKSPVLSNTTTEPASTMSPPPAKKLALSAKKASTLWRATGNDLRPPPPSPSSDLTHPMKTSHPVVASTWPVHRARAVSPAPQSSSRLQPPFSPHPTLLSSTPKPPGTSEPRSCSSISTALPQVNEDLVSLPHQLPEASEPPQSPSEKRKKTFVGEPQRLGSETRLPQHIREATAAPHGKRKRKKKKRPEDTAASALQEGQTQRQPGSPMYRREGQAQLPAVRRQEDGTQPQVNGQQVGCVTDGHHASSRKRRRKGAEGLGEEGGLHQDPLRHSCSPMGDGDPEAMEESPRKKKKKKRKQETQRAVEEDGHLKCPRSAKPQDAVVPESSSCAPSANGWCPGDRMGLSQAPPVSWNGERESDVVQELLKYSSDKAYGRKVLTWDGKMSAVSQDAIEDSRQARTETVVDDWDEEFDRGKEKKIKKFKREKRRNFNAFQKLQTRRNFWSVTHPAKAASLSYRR
Summary of the method: as §1

[3] = target: T2, USP38 (UniProt Q8NB14)
T2 sequence (whole entry): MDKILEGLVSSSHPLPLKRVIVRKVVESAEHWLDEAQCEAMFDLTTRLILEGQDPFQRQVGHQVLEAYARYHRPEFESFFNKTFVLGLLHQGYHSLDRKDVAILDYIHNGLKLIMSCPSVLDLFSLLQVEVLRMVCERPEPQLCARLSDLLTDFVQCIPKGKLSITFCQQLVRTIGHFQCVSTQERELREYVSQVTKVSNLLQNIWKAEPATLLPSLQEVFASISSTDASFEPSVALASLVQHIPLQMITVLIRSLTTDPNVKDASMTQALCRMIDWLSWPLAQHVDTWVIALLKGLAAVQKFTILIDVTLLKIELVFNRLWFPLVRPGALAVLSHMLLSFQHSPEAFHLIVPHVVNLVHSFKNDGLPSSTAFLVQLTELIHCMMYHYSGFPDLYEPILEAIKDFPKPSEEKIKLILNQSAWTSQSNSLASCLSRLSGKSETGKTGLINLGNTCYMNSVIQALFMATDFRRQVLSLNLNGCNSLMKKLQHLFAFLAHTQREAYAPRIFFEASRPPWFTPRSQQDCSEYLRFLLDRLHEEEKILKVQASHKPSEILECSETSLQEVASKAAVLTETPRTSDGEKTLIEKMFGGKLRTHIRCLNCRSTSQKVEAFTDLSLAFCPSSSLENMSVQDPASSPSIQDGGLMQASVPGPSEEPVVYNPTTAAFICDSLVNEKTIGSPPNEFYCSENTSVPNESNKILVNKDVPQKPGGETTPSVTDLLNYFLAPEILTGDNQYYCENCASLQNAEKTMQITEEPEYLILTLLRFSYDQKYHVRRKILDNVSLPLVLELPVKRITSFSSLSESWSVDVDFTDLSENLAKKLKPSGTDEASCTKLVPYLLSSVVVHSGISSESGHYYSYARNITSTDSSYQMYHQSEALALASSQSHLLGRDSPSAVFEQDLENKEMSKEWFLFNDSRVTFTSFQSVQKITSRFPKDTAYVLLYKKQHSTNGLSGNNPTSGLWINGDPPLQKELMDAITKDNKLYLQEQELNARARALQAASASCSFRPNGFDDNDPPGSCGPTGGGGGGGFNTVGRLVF
Summary of the method: as §1

[4] = target: T3, USP39 (UniProt Q53GS9)
T3 sequence (whole entry): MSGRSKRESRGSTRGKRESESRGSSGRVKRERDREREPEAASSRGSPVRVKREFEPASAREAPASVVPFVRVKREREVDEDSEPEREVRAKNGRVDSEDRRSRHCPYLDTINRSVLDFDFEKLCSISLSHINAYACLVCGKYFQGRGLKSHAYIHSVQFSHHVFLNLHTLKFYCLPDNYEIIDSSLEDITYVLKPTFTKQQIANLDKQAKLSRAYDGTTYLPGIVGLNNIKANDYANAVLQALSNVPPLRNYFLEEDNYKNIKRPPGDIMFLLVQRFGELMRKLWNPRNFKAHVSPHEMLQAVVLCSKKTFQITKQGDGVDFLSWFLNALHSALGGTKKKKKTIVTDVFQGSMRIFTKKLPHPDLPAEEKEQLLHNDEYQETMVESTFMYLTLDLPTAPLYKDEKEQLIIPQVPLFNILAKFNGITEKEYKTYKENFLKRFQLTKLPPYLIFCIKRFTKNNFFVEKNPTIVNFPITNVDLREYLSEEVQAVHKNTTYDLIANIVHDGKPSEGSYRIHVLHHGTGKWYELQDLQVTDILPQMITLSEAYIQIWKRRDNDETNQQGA
Summary of the method: as §1

[5] = target: T4, USP4 (UniProt Q13107)
T4 sequence (whole entry): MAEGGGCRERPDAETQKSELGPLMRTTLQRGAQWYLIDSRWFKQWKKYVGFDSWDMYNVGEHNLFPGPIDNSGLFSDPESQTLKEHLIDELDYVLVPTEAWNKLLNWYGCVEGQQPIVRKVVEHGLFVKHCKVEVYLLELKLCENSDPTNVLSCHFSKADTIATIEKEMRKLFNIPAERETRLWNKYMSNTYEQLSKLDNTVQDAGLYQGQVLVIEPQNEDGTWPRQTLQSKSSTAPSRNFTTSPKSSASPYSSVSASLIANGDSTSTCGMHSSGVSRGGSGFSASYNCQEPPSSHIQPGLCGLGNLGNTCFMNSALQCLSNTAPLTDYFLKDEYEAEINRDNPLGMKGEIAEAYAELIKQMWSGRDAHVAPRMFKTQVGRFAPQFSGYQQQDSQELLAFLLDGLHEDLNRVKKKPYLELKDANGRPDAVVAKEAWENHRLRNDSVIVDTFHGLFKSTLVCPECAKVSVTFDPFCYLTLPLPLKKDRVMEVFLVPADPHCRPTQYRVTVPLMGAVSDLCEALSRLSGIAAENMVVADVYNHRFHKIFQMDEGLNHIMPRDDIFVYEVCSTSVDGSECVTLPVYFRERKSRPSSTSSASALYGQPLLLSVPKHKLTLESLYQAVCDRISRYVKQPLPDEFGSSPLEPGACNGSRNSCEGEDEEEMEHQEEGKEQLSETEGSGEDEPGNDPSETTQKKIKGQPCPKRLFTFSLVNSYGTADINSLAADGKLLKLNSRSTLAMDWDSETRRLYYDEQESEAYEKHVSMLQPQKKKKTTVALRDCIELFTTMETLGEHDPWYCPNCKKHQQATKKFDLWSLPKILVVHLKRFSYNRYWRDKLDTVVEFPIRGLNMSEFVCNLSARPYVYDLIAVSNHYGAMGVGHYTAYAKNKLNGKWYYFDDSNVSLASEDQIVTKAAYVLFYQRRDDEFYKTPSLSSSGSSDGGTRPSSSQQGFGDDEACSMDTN
Summary of the method: as §1

Measured: log2 ratio of Biotin-Ahx-Ub-VS probe labelling

O=C(CCl)NCCC1=CCCCC1
inactive: [1] 0.0934 | [2] -0.119 | [3] -0.0475 | [4] 0.131 | [5] 0.0999
